Shiga inhibitor: A qHTS for Small Molecule Inhibitors of Shiga Toxin | Vero cells, Shiga toxin protein synthesis inhibition reporter | inhibition, % at 38.7 µM | actives 9.2% (n = 290,000) | AID 2315, 2010; in the data active = inhibition mostly above about 28%, no sharp cut-off; inactive = mostly below about 43%; note: 0% is about no effect
Pf growth 96h: Primary qHTS for delayed death inhibitors of the malarial parasite plastid, 96 hour incubation. Potency, µM (titrated, usually from 28.7 µM), for the others: top-dose activity change, negative = inhibition, usual class: inhibitors. actives 6.9% (n = 320,000). P. falciparum luciferase reporter growth, 96 h; note: potency is the fitted concentration of half-maximal effect; % is set by controls: 0 for no effect and ±100 for the full control effect
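P. falciparum expressing integrated firefly luciferase, in erythrocytes at 2% hematocrit, 0.05% parasitemia, incubated with compounds 96 h at 37 C, 5% CO2. Growth inhibition read as loss of luminescence; two-generation exposure targets delayed-death apicoplast inhibitors.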
Pf growth 48h: Primary qHTS for delayed death inhibitors of the malarial parasite plastid, 48 hour incubation | P. falciparum luciferase growth in erythrocytes, 48 h | Potency, µM (titrated, usually from 28.7 µM), for the others: at the top dose activity change, negative = inhibition, hits mostly inhibitors | actives 5.9% (n = 310,000); note: potency is the fitted concentration of half-maximal effect; % is set by controls: 0 for no effect and ±100 for the full control effect
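Parasite viability was followed by luminescence of a genomically integrated firefly luciferase. Cultures held 0.1% parasitemia at 2% hematocrit (final), incubated under 5% CO2 at 37 C.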
CHX counter: Cycloheximide Counterscreen for Small Molecule Inhibitors of Shiga Toxin; max response, %; actives 12% (n = 300,000); AID 2314, 2010; cell reporter, cycloheximide protein synthesis inhibition counterscreen; in the data active = max response mostly above about 13%, no sharp cut-off; inactive = mostly below about 14%; note: read at 38.3 µM for the half of the compounds with a filed dose; 0% is about no effect
An asterisk follows results filed as active; i = inactive; ? = inconclusive; . = no result given. Compounds with a hit are over-represented: about 21% of the library has one in this group of screens. Unless noted, calls come from the whole dose curve; as a rule, active = well fitted inhibition curve with a large enough effect; inconclusive = small, poorly fitted or top-dose-only effect, or another doubt; inactive = no such curve, though single readings can be large or run the other way.

SMILES | Shiga inhibitor | Pf growth 96h | Pf growth 48h | CHX counter
Nc1c(C(=O)c2ccccc2)oc2ccccc12 | 28 | -8% | . | 22*
CCC(=O)N1CCCN(S(=O)(=O)c2ccc(C)cc2)C1c1ccc(OC)cc1 (stereo not drawn) | -16 | 30% | 13µM* | -3
COc1ccc(NC(=O)c2cc(=O)c3ccccc3o2)cn1 | -2 | ? | -1% | -1
FC(F)(F)c1ccc(/C=N/N2CCN(Cc3ccccc3)CC2)cc1 | 1 | 9% | 39% | 8
Cc1cc(OCC(=O)N2CCC(O)CC2)c2c(C)cc(=O)oc2c1 | -6 | ? | 2% | 1
O=C(NCC(=O)N1CCCC(C(F)(F)F)C1)c1ccco1 (stereo not drawn) | . | 7% | 13% | .
O=C1CNC(=O)/C(=C\c2ccc(F)cc2)N1 | -5 | 15% | . | -3
C[Se]CC[C@H](N)C(=O)O | . | 8% | 6% | .
O=C(NCC(=O)N1CCN(c2ncccn2)CC1)c1cccs1 | 46 | 88% | . | 33*
CCc1nnc(NC(=O)C2CCN(c3ncnc4sc(C)c(C)c34)CC2)s1 | . | 41% | 36% | .
Cc1ccc(S(=O)(=O)N2CCC(C(=O)NC3CCCCC3C)CC2)cc1 (stereo not drawn) | 7 | 34% | 6% | -4
O=C(Nc1ccc(S(=O)(=O)N2CCCCC2)cc1)C1CC(=O)N(Cc2ccccc2)C1 (stereo not drawn) | . | ? | 13µM* | .
CCCOC(=O)C1=C(C)NC2=C(C(=O)CC(C)(C)C2)C1c1cccnc1 (stereo not drawn) | -4 | 10µM* | ? | -4
COc1ccc(-c2cc(C(F)(F)F)nc(SCCC(=O)NCc3ccccc3)n2)cc1 | -8 | . | 15µM* | -2
COC(=O)CN1C(=O)[C@@H]2[C@H](C1=O)[C@@H]1CC(C(=O)OC)=C[C@@H](C(=O)OC)C3C1=C(C(=O)[C@]3(C)NC(=O)c1ccccc1)[C@@H]2C (stereo partly drawn) | -11 | . | . | -7
Cn1cccc1CC(=O)N/N=C/c1ccc(Cl)c([N+](=O)[O-])c1 | 30 | 1% | ? | -2
COc1ccc2oc(-c3ccc(C)c(NC(=O)c4ccc(N5CCOCC5)c([N+](=O)[O-])c4)c3)nc2c1 | 134* | ? | 126% | 59*
COc1ccc(C(=O)N/C(=C\c2ccc3c(c2)OCO3)C(=O)Nc2cccc(C(=O)O)c2)cc1 | -6 | ? | -3% | 9
CC(=O)NNc1cccc(Cl)n1 | 6 | 0% | 16% | 6
Cn1c(=O)c2c(nc(SCC(=O)Nc3ccccc3)n2C)n(C)c1=O | 6 | 32% | -14% | -4
c1coc(CN(Cc2ccco2)c2ncnc3c2oc2ccccc23)c1 | 40 | ? | ? | 19*
COc1ccc2c(n1)Sc1nc3ccccc3nc1N2 | 75* | 157% | 181% | 56*
N#Cc1ccc(COC(=O)c2cccnc2Cl)cc1 | -1 | 23% | 12% | 10
CN(C)c1ccc(NC(=O)CN2CCN(CC(=O)Nc3ccc(F)cc3)CC2)cc1 | 11 | 1% | 5% | 19*
CCOC(=O)c1sc(NC(NC(=O)c2ccco2)(C(=O)OC)C(F)(F)F)nc1C (stereo not drawn) | 9 | ? | ? | 2
SMILES | Shiga inhibitor | Pf growth 96h | Pf growth 48h | CHX counter
COc1cccc(-c2nnc(NC(=O)c3ccc(Cl)s3)o2)c1 | -2 | 12µM* | ? | 5
NC(=S)N/N=C\c1ccccc1OCc1ccccc1 | -16 | ? | -11% | -3
COc1ccc(/C=C/C(=O)c2cc(Br)ccc2OC(=O)c2ccco2)cc1OC | 10 | 20% | 12µM* | 10
O=[N+]([O-])c1nn(-c2ccc3c(c2)OCCO3)n(O)c1=NCc1ccccc1Cl | 90* | i | 66% | 46*
COC(=O)c1ccc2c(c1)C(=O)/C(=C/c1ccc(O)cc1)O2 | 65* | 20% | 60% | 20
CC(Cc1ccco1)NC(=O)c1cccc(S(=O)(=O)N(C)C)c1 (stereo not drawn) | 67* | 134% | 118% | 30*
CS(=O)(=O)NNC(=O)c1cc2cc3ccccc3nc2s1 | 53* | 4.7µM* | 3% | 22
Cc1ccc(C(=O)N(c2ccccn2)C(C)c2ccco2)cc1C (stereo not drawn) | 0 | ? | . | 18*
O=C(NC1CC1)c1cc2c(F)cccc2s1 | 24 | 36% | 26% | 33*
CCCCN(CC)CCNC(=S)Nc1ccc2nc(N3CCN(C)CC3)cc(C)c2c1 | -6 | ? | 1.7µM* | -7
COc1ccc(C(CCN2CCCC2)c2c(OC)cc(OC)c3c(-c4ccccc4)cc(=O)oc23)cc1 (stereo not drawn) | -15 | 12µM* | 12µM* | -1
Cc1cccc(C(=O)Nc2ccccc2C(=O)OCC(=O)Nc2ccc(C#N)cc2)c1 | 55* | 22% | 13% | 46*
CC(=O)c1ccc(N2C(=O)[C@@H]3C(C(=O)CCN4C(=O)c5ccccc5C4=O)=NN[C@@H]3C2=O)cc1 | -13 | 2.3µM* | -2% | 1
NC(=O)c1sc2nccc(Nc3ccccc3)c2c1N | 49 | -7% | ? | 15*
